Experimental data reported in the supplement of paper PMC4022240.
± gives the standard deviation.

Legend:
Assay in all cases: peptide microarray binding signal (635 nm), min-max normalized on array (fraction of array maximum); higher = stronger binding
Details in all cases: peptide region: H3 11-23
[1] = biological target: T1, HaloTag-ATRX ADD domain (163-292)
T1 chain: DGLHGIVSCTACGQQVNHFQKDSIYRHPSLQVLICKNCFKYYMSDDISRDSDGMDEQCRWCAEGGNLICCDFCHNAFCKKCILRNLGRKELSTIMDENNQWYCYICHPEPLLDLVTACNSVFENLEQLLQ
How it was run: (§1)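 An Axon GenePix 4000B scanned the arrays at 635 nm for signal and at 532 nm to catch misprints. Those arrays held histone 13-mer peptide–cellulose conjugates printed in triplicate on nitrocellulose with a Cy3 tracer, blocked overnight at 4°C and probed for 1 h at 4°C with biotin-labelled HaloTag reader fusions (10 nM to 1 μM) plus streptavidin-Alexa Fluor 647 or with rabbit histone antibodies (1:10,000 to 1:2,000) plus anti-rabbit Alexa 647. Each binding signal is a triplicate-spot mean intensity, scaled min-max within its library.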

[2] = biological target: HaloTag-ING2 PHD (mouse Ing2 200-280)
How it was run: as §1

[3] = biological target: anti-H3K4me3 antibody ab8580
How it was run: as §1

[4] = biological target: anti-H3K9me3 antibody ab8898
How it was run: as §1

[5] = peptide modifications: H3K14me3 H3K18me3, binder concentration: 1:2,000 dilution
[6] = peptide modifications: H3K14me3 H3K18me3, binder concentration: 1:10,000 dilution
[7] = peptide modifications: H3K14me3 H3R17cit, binder concentration: 1:2,000 dilution
[8] = peptide modifications: H3K14me3 H3R17cit, binder concentration: 1:10,000 dilution
[9] = peptide modifications: H3K14me3 H3R17me1, binder concentration: 1:2,000 dilution
[10] = peptide modifications: H3K14me3 H3R17me1, binder concentration: 1:10,000 dilution
[11] = peptide modifications: H3K14me3 H3R17me2a, binder concentration: 1:2,000 dilution
[12] = peptide modifications: H3K14me3 H3R17me2a, binder concentration: 1:10,000 dilution
[13] = peptide modifications: H3K14me3 H3R17me2s, binder concentration: 1:2,000 dilution
[14] = peptide modifications: H3K14me3 H3R17me2s, binder concentration: 1:10,000 dilution
[15] = peptide modifications: H3K18ac, binder concentration: 1:2,000 dilution
[16] = peptide modifications: H3K18ac, binder concentration: 1:10,000 dilution
[17] = peptide modifications: H3K18me1, binder concentration: 1:2,000 dilution
[18] = peptide modifications: H3K18me1, binder concentration: 1:10,000 dilution
[19] = peptide modifications: H3K18me2, binder concentration: 1:2,000 dilution
[20] = peptide modifications: H3K18me2, binder concentration: 1:10,000 dilution
[21] = peptide modifications: H3K18me3, binder concentration: 1:2,000 dilution
[22] = peptide modifications: H3K18me3, binder concentration: 1:10,000 dilution
[23] = peptide modifications: H3R17cit H3K18ac, binder concentration: 1:2,000 dilution
[24] = peptide modifications: H3R17cit H3K18ac, binder concentration: 1:10,000 dilution

B1: H3 11-23 T G G Kme3 A P R Kme3 Q L A T K (peptide)
chain: TGGKAPRKQLATK
peptide microarray binding signal ([1]; peptide modifications: H3K14me3 H3K18me3, binder concentration: 50 nM): 0.00652 ± 5.7e-05
peptide microarray binding signal ([1]; peptide modifications: H3K14me3 H3K18me3, binder concentration: 500 nM): 0.00876 ± 0.00042
peptide microarray binding signal ([2]; peptide modifications: H3K14me3 H3K18me3, binder concentration: 10 nM): 0.00865 ± 0.0015
peptide microarray binding signal ([2]; peptide modifications: H3K14me3 H3K18me3, binder concentration: 100 nM): 0.0149 ± 0.0019
peptide microarray binding signal [3, 5]: 0.45 ± 0.069
peptide microarray binding signal [3, 6]: 0.408 ± 0.048
peptide microarray binding signal [4, 5]: 0.18 ± 0.013
peptide microarray binding signal [4, 6]: 0.0505 ± 0.0048

B2: H3 11-23 T G G Kme3 A P Rcit K Q L A T K (peptide)
chain: TGGKAPRKQLATK
peptide microarray binding signal ([1]; peptide modifications: H3K14me3 H3R17cit, binder concentration: 50 nM): 0.00273 ± 3.1e-05
peptide microarray binding signal ([1]; peptide modifications: H3K14me3 H3R17cit, binder concentration: 500 nM): 0.003095 ± 2.4e-05
peptide microarray binding signal ([2]; peptide modifications: H3K14me3 H3R17cit, binder concentration: 10 nM): 0.00603 ± 0.00019
peptide microarray binding signal ([2]; peptide modifications: H3K14me3 H3R17cit, binder concentration: 100 nM): 0.00709 ± 0.00015
peptide microarray binding signal [3, 7]: 0.00325 ± 7.6e-05
peptide microarray binding signal [3, 8]: 0.00257 ± 6e-05
peptide microarray binding signal [4, 7]: 0.00877 ± 0.0011
peptide microarray binding signal [4, 8]: 0.00519 ± 0.00016

B3: H3 11-23 T G G Kme3 A P Rme K Q L A T K (peptide)
chain: TGGKAPRKQLATK
peptide microarray binding signal ([1]; peptide modifications: H3K14me3 H3R17me1, binder concentration: 50 nM): 0.0176 ± 0.0022
peptide microarray binding signal ([1]; peptide modifications: H3K14me3 H3R17me1, binder concentration: 500 nM): 0.0147 ± 0.00081
peptide microarray binding signal ([2]; peptide modifications: H3K14me3 H3R17me1, binder concentration: 10 nM): 0.00609 ± 0.00015
peptide microarray binding signal ([2]; peptide modifications: H3K14me3 H3R17me1, binder concentration: 100 nM): 0.00772 ± 0.00033
peptide microarray binding signal [3, 9]: 0.00823 ± 0.00055
peptide microarray binding signal [3, 10]: 0.00502 ± 0.00025
peptide microarray binding signal [4, 9]: 0.0269 ± 0.0047
peptide microarray binding signal [4, 10]: 0.0115 ± 0.00069

B4: H3 11-23 T G G Kme3 A P Rme2a K Q L A T K (peptide)
chain: TGGKAPRKQLATK
peptide microarray binding signal ([1]; peptide modifications: H3K14me3 H3R17me2a, binder concentration: 50 nM): 0.0192 ± 0.0025
peptide microarray binding signal ([1]; peptide modifications: H3K14me3 H3R17me2a, binder concentration: 500 nM): 0.027 ± 0.0031
peptide microarray binding signal ([2]; peptide modifications: H3K14me3 H3R17me2a, binder concentration: 10 nM): 0.0158 ± 0.0011
peptide microarray binding signal ([2]; peptide modifications: H3K14me3 H3R17me2a, binder concentration: 100 nM): 0.0298 ± 0.0018
peptide microarray binding signal [3, 11]: 0.0582 ± 0.0093
peptide microarray binding signal [3, 12]: 0.0419 ± 0.0073
peptide microarray binding signal [4, 11]: 0.133 ± 0.0046
peptide microarray binding signal [4, 12]: 0.0547 ± 0.0033

B5: H3 11-23 T G G Kme3 A P Rme2s K Q L A T K (peptide)
chain: TGGKAPRKQLATK
peptide microarray binding signal ([1]; peptide modifications: H3K14me3 H3R17me2s, binder concentration: 50 nM): 0.0074 ± 0.0004
peptide microarray binding signal ([1]; peptide modifications: H3K14me3 H3R17me2s, binder concentration: 500 nM): 0.0114 ± 0.00062
peptide microarray binding signal ([2]; peptide modifications: H3K14me3 H3R17me2s, binder concentration: 10 nM): 0.0227 ± 0.00044
peptide microarray binding signal ([2]; peptide modifications: H3K14me3 H3R17me2s, binder concentration: 100 nM): 0.0342 ± 0.0024
peptide microarray binding signal [3, 13]: 0.0208 ± 0.0037
peptide microarray binding signal [3, 14]: 0.0151 ± 0.00082
peptide microarray binding signal [4, 13]: 0.021 ± 0.0014
peptide microarray binding signal [4, 14]: 0.0116 ± 0.00028

B6: H3 11-23 T G G K A P R Kac Q L A T K (peptide)
chain: TGGKAPRKQLATK
peptide microarray binding signal ([1]; peptide modifications: H3K18ac, binder concentration: 50 nM): 0.00715 ± 0.00076
peptide microarray binding signal ([1]; peptide modifications: H3K18ac, binder concentration: 500 nM): 0.023 ± 0.014
peptide microarray binding signal ([2]; peptide modifications: H3K18ac, binder concentration: 10 nM): 0.0127 ± 0.0019
peptide microarray binding signal ([2]; peptide modifications: H3K18ac, binder concentration: 100 nM): 0.0351 ± 0.016
peptide microarray binding signal [3, 15]: 0.00259 ± 0.002
peptide microarray binding signal [3, 16]: 0.00462 ± 0.00058
peptide microarray binding signal [4, 15]: 0.00184 ± 8.2e-05
peptide microarray binding signal [4, 16]: 0.00173 ± 8.8e-05

B7: H3 11-23 T G G K A P R Kme Q L A T K (peptide)
chain: TGGKAPRKQLATK
peptide microarray binding signal ([1]; peptide modifications: H3K18me1, binder concentration: 50 nM): 0.00433 ± 0.00015
peptide microarray binding signal ([1]; peptide modifications: H3K18me1, binder concentration: 500 nM): 0.0187 ± 0.00044
peptide microarray binding signal ([2]; peptide modifications: H3K18me1, binder concentration: 10 nM): 0.00979 ± 0.0017
peptide microarray binding signal ([2]; peptide modifications: H3K18me1, binder concentration: 100 nM): 0.0252 ± 0.0035
peptide microarray binding signal [3, 17]: 0.00217 ± 0.00021
peptide microarray binding signal [3, 18]: 0.00108 ± 1.9e-05
peptide microarray binding signal [4, 17]: 0.00293 ± 8.2e-05
peptide microarray binding signal [4, 18]: 0.00173 ± 6e-05

B8: H3 11-23 T G G K A P R Kme2 Q L A T K (peptide)
chain: TGGKAPRKQLATK
peptide microarray binding signal ([1]; peptide modifications: H3K18me2, binder concentration: 50 nM): 0.00558 ± 0.00014
peptide microarray binding signal ([1]; peptide modifications: H3K18me2, binder concentration: 500 nM): 0.0142 ± 0.0013
peptide microarray binding signal ([2]; peptide modifications: H3K18me2, binder concentration: 10 nM): 0.004595 ± 2.3e-05
peptide microarray binding signal ([2]; peptide modifications: H3K18me2, binder concentration: 100 nM): 0.0225 ± 0.0074
peptide microarray binding signal [3, 19]: 0.00421 ± 0.00019
peptide microarray binding signal [3, 20]: 0.001541 ± 1.5e-05
peptide microarray binding signal [4, 19]: 0.00397 ± 0.00076
peptide microarray binding signal [4, 20]: 0.00231 ± 4.2e-05

B9: H3 11-23 T G G K A P R Kme3 Q L A T K (peptide)
chain: TGGKAPRKQLATK
peptide microarray binding signal ([1]; peptide modifications: H3K18me3, binder concentration: 50 nM): 0.0107 ± 0.00077
peptide microarray binding signal ([1]; peptide modifications: H3K18me3, binder concentration: 500 nM): 0.0257 ± 0.0005
peptide microarray binding signal ([2]; peptide modifications: H3K18me3, binder concentration: 10 nM): 0.00937 ± 0.00052
peptide microarray binding signal ([2]; peptide modifications: H3K18me3, binder concentration: 100 nM): 0.0178 ± 0.0018
peptide microarray binding signal [3, 21]: 0.257 ± 0.035
peptide microarray binding signal [3, 22]: 0.263 ± 0.14
peptide microarray binding signal [4, 21]: 0.0698 ± 0.0096
peptide microarray binding signal [4, 22]: 0.0292 ± 0.0022

B10: H3 11-23 T G G K A P Rcit Kac Q L A T K (peptide)
chain: TGGKAPRKQLATK
peptide microarray binding signal ([1]; peptide modifications: H3R17cit H3K18ac, binder concentration: 50 nM): 0.00473 ± 9.3e-05
peptide microarray binding signal ([1]; peptide modifications: H3R17cit H3K18ac, binder concentration: 500 nM): 0.0124 ± 0.00036
peptide microarray binding signal ([2]; peptide modifications: H3R17cit H3K18ac, binder concentration: 10 nM): 0.00364
peptide microarray binding signal ([2]; peptide modifications: H3R17cit H3K18ac, binder concentration: 100 nM): 0.0114 ± 0.0017
peptide microarray binding signal [3, 23]: 0.003 ± 0.00042
peptide microarray binding signal [3, 24]: 0.0028 ± 0.00011
peptide microarray binding signal [4, 23]: 0.000634 ± 2.6e-05
peptide microarray binding signal [4, 24]: 0.000865 ± 2.4e-05
